Drawing on PubChem BioAssay (EPA / NIEHS), this text covers outcome and AC50 for 18 compounds.

“And” between values parts separate entries of the source, which are not always exact repeats. Identical values can stand only once. Results filed as inconclusive are left out. Where a structure was tested more than once in an assay, its records may differ in their call. The source made the active and inactive calls. How the source made its calls: active means hit-call score of the fitted dose curve at least 0.9, where 1 is the maximum; inconclusive means response in the unintended direction; inactive means score below 0.9.

For assay [1], the target named is Cellular tumor antigen p53 (Homo sapiens) (UniProt P04637). Kind of assay: TOX21_p53_BLA_p2_ratio: Tox21 HCT-116 p53 Agonism Beta-lactamase Assay, Ratio, Phase 2 (AID 2283592). Summed up: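 In this cell-based reporter format, HCT116 cells were dosed with chemicals delivered from DMSO by 217-fold dilution and incubated 16 h at 37C. Emission at 460 and 530 nm after 2 h CCF4-AM loading provided the ratio, fitted upward versus DMSO.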

Assay [2] can be described thus: TOX21_p53_BLA_p3_viability: Viability Assessment in the Tox21 HCT-116 p53 Agonism Beta-lactamase Assay, Phase 3 (AID 2283593).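 Further: cells exposed to compound for 16 h before reading.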 The essentials:
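HCT-116 cells (4000/well) rested 5 h at 37C, then got DMSO compounds by pin tool (217-fold dilution) for 16 h at 37C, 5% CO2. After the bla read, CellTiter-Glo was added and luminescence read at 30 min, room temperature.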

Assay [3] has as its target Cellular tumor antigen p53 (Homo sapiens) (UniProt P04637). In words: TOX21_p53_BLA_p3_ratio: Tox21 HCT-116 p53 Agonism Beta-lactamase Assay, Ratio, Phase 3 (AID 2283596). The essentials: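 HCT116 p53-bla cells (4000/well) given compound in DMSO (217-fold dilution) after 5 h, incubated 16 h at 37C. CCF4-AM substrate 2 h at room temperature; 460/530 nm emission ratio, gain fitted against DMSO.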

Assay [4] can be described thus: TOX21_p53_BLA_p4_viability: Viability Assessment in the Tox21 HCT-116 p53 Agonism Beta-lactamase Assay, Phase 4 (AID 2283597).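 Further: hits lower the luminescence signal meaning cytotoxicity.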 Summed up: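 We seeded HCT116 p53 reporter cells at 4000/well and waited 5 h. We then added compounds in DMSO at a 217-fold dilution and incubated for 16 h. Viability was read as CellTiter-Glo luminescence after 30 min at RT.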
Assay [5] deals with Cellular tumor antigen p53 (Homo sapiens) (UniProt P04637). Kind of assay: TOX21_p53_BLA_p5_ratio: Tox21 HCT-116 p53 Agonism Beta-lactamase Assay, Ratio, Phase 5 (AID 2283599). Summed up:
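HCT-116 cells carrying a p53-inducible beta-lactamase reporter were seeded at 4000 cells/well and dosed after 5 h with compound in DMSO (217-fold dilution). After 16 h at 37C, CCF4-AM substrate was added for 2 h, and the 460/530 nm emission ratio was scored as gain-of-signal versus DMSO.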

Assay [6] can be described thus: TOX21_p53_BLA_p5_viability: Viability Assessment in the Tox21 HCT-116 p53 Agonism Beta-lactamase Assay, Phase 5 (AID 2283600). Summed up:
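Compounds, pinned from DMSO at 217-fold dilution, were left on the cells for 16 h. The viability endpoint was ATP content measured by CellTiter-Glo luminescence, where falling signal reflects cytotoxicity.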

For assay [7], the target named is Cellular tumor antigen p53 (Homo sapiens) (UniProt P04637). Kind of assay: TOX21_p53_BLA_p4_ratio: Tox21 HCT-116 p53 Agonism Beta-lactamase Assay, Ratio, Phase 4 (AID 2283601). The essentials: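 HCT116 cells carrying an inducible beta-lactamase reporter were plated at 4000 cells/well, rested 5 h, then exposed to compounds in DMSO (217-fold dilution) for 16 h at 37C. CCF4-AM substrate was loaded 2 h at room temperature; 460/530 nm emission ratio scored gain-of-signal versus DMSO.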

Assay [8] can be described thus: Tanguay_ZF_120hpf_MORT_legacy: (Legacy) Oregon State University Tanguay Lab 120 Hour Post-fertilization zebrafish Assay for Mortality (AID 2283633).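 On AC50: fitted as increase in binary mortality versus DMSO negative control.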 The essentials: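 Brightfield scoring of embryo death (binary) at 24 and 120 hpf; static exposure 6–120 hpf, 28C, sealed and foil-covered. Pronase-dechorionated 5D wild-type larvae, single embryo per well. DMSO 0.64% v/v; trimethyltin chloride 5uM positive control.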

The nature of assay [9]: Tanguay_ZF_120hpf_AXIS_legacy: (Legacy) Oregon State University Tanguay Lab 120 Hour Post-fertilization zebrafish Assay for Body Axis Malformation (AID 2283635).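 On AC50: potency for an increased fraction of larvae scored with body axis malformation.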 Summed up: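 Embryos: 5D wild-type, pronase-dechorionated 4 hpf; static exposure 6–120 hpf, 28C, sealed, dark, 1 embryo/well, 0.64% DMSO. 120 hpf axis malformation scored present/absent; dead embryos excluded. Analysed as gain of signal vs DMSO.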

Assay [10] is described as follows: Tanguay_ZF_120hpf_YSE_legacy: (Legacy) Oregon State University Tanguay Lab 120 Hour Post-fertilization zebrafish Assay for Yolk Sac Edema (AID 2283634). Summed up:
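Binary brightfield scoring of yolk sac edema at 120 hpf; DMSO baseline, gain-of-signal fitting. Dechorionated 5D larvae, one per well, static exposure 6–120 hpf, 28C, 0.64% DMSO. Dead embryos not scored.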

Chain of Cellular tumor antigen p53 (Homo sapiens) (P04637 whole entry, looked up): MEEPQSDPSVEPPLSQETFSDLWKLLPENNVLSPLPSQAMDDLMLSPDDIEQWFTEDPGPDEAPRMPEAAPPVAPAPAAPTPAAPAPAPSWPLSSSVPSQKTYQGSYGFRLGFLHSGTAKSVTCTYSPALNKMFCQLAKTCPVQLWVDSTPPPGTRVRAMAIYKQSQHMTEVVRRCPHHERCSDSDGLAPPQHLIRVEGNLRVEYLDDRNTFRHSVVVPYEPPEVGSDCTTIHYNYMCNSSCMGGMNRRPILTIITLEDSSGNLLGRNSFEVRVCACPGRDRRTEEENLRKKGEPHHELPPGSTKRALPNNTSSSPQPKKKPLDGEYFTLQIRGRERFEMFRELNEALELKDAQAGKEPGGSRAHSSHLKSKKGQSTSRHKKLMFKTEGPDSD

Take `CCN(CC)N=O`: the result in assay [1], in assay [2], in assay [3], in assay [4], in assay [5] and in [6] was inactive. For the same compound, the result in assay [7], in [8] and in [9] was inactive.

On to `O=P(OCCCl)(OCCCl)OCCCl`, for which the result in assay [1], in assay [2], in [3], in [4], in assay [5] and in assay [6] was inactive. Also, the result in [7], in assay [8], in assay [10] and in [9] was inactive.

In general, AC50 refers to the concentration at which the activity in the assay is half-maximal. On to `CNC(=O)Oc1cccc2c1OC(C)(C)C2`, for which the outcome in assay [1], in [2], in assay [3], in assay [5], in [6] and in [7] was inactive. Also, the outcome in assay [8] and in assay [10] was inactive. Further, in assay [9], the AC50 is 6.79 µM (active).

As to `c1ccc2c(c1)-c1cccc3cccc-2c13`, the result in assay [1], in assay [2], in assay [3], in assay [4], in assay [5] and in assay [8] was inactive. Also, the call in assay [10] and in assay [9] was inactive.

In the case of `CCC[CH2][Sn]([Cl])([CH2]CCC)[CH2]CCC`, the AC50 in assay [1] is 31.8 µM (active) and 46 µM (active); in assay [2] it was 921 nM (active) and 958 nM (active); in assay [3], 25.6 µM (active) and 28.6 µM (active); in assay [4], 917 nM (active) and 983 nM (active); in [5], 36.5 µM (active) and 31.8 µM (active); in assay [6] it was 1.52 µM (active). For the same compound, the AC50 in assay [8] is 0.282 µM (active). The outcome in [10] and in assay [9] was inactive.

In the case of `CC(O)CCO` (configuration not stated), the result in assay [1], in [2], in assay [3], in assay [4], in [5] and in assay [6] was inactive. Also, the outcome in assay [7], in assay [8], in assay [10] and in assay [9] was inactive.

Take `ClC1=C(Cl)C2(Cl)C3C(Cl)C=CC3C1(Cl)C2(Cl)Cl` (configuration not stated): the result in [1], in assay [3], in [4], in [5], in assay [6] and in [7] was inactive. In addition, the compound was classed as inactive in assay [8] and in assay [9]. Moreover, the AC50 in [2] was 46.1 µM (active) and 69.6 µM (active); in assay [4], 45.8 µM (active); in assay [6] it was 75 µM (active).

As to `ClC1=C(Cl)[C@]2(Cl)[C@H]3[C@H]([C@@H]4C=C[C@H]3C4)[C@@]1(Cl)C2(Cl)Cl`, the outcome in [1], in assay [2], in assay [3], in assay [5], in assay [6] and in assay [8] was inactive. Besides, the outcome in assay [9] was inactive. Besides, the concentration at half-maximal activity (AC50) in assay [2] is 46 µM (active).

Turning to `Clc1ccc(Cl)c(Cl)c1`, the result in assay [1], in assay [2], in [3], in assay [5], in assay [6] and in assay [10] was inactive. For the same compound, in assay [9], the compound was classed as inactive.

In the case of `c1ccc2c(c1)oc1ccccc12`, the outcome in [1], in assay [2], in [3], in assay [4], in assay [5] and in assay [6] was inactive. Further, the compound was classed as inactive in assay [8] and in assay [9].

With `OCCCBr`, the result in assay [1], in [2], in assay [3], in [4], in assay [5] and in assay [6] was inactive. Also, the call in assay [8], in [10] and in assay [9] was inactive.

Regarding `C[N+](C)(C)CC1CO1` (configuration not stated), the outcome in [1], in [2], in assay [5], in [6], in [8] and in assay [10] was inactive.

In the case of `O=[N+]([O-])c1ccc(Oc2ccc(Cl)cc2Cl)cc1`, the outcome in [1], in assay [2], in [4], in [5], in assay [6] and in [8] was inactive. The compound was called inactive in assay [9].

Consider `O=Cc1ccco1`, for which the result in assay [1], in [2], in [4], in assay [5], in assay [7] and in assay [8] was inactive. For the same compound, the call in [10] and in assay [9] was inactive.

Consider `Nc1cc(Cl)cc(C(=O)O)c1Cl`, for which the result in assay [1], in [2], in assay [4], in assay [5], in assay [6] and in assay [8] was inactive. The compound was called inactive in assay [9].

Turning to `CC(C)(O)c1cnn2c(-c3ccc(F)c(-c4c(F)cccc4C#N)c3)cnc2n1`, the outcome in assay [1], in [2], in assay [4], in assay [8], in assay [10] and in assay [9] was inactive.

With `Cc1ccc(N)c(N)c1`, the result in assay [1], in assay [2], in [4], in [5], in assay [6] and in assay [8] was inactive. For the same compound, the call in [9] was inactive.

`CC(C)(OOC(C)(C)c1ccccc1)c1ccccc1`: the result in [1], in [2], in assay [4], in [5], in [6] and in assay [7] was inactive. Moreover, the outcome in assay [8] and in assay [9] was inactive.
